Screens: PubChem BioAssay, National Center for Advancing Translational Sciences (NCATS)
Rows were chosen to be rich in hits. Some 8.8% of all compounds tested hit in one or more screens of this group.
HT1080 IDH1KD tx: qHTS for induction of synthetic lethality in tumor cells producing 2HG: qHTS for the HT-1080-IDH1KD cell line; hit rate 2% among 360,000; HT-1080 IDH1 knockdown viability, ATP luminescence, 48 h; Potency, µM (highest dose often 46.1 µM), hits mostly cytotoxic
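IDH1KD HT-1080 cells, 750/well, RPMI + 5% FBS; compound pinned after 2 h settling; 48 h, 37 °C; CellTiter-Glo luminescence; % activity normalised to DMSO and no-cell wells; curves fitted, classed by r2 and efficacy.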
KB-V1 cytotox: qHTS assay for MDR1-selective chemotherapeutics: Primary screen using the drug-selected MDR subline cells KB-V1 | KB-V1 MDR cells viability, CellTiter-Glo, 72 h | Potency, µM (highest dose often 46.1 µM), most hits filed as cytotoxic | hit rate 3.4% among 400,000; further: nearly all actives have a fitted effect of over 60% in size
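Potencies derive from concentration-effect curves fitted to normalized luminescence (CellTiter-Glo) of KB-V1 cells treated for 72 h at 37 degrees C in phenol-red-free DMEM containing 10% FBS.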
HT1080-NT tox: qHTS for induction of synthetic lethality in tumor cells producing 2HG: qHTS for the HT-1080-NT fibrosarcoma cell line; AID 686970, 2013; HT-1080-NT fibrosarcoma viability, CellTiter-Glo ATP luminescence, 48 h; Potency, µM (titrated, usually from 46.1 µM), usual class: cytotoxic; hit rate 1.6% among 360,000;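 further: NT is the 2HG producing partner of a matched IDH1 knockdown line; nearly all actives have a fitted effect of over 55% in size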
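A 48-hour cytotoxicity screen used HT-1080-NT cells plated 2 hours before compound delivery. ATP-based CellTiter-Glo luminescence measured viability, normalized to DMSO and no-cell controls.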
IL1B secr inh: qHTS for Inhibitors of Inflammasome Signaling: IL-1-beta AlphaLISA Primary Screen | THP-1 LPS/ATP IL-1B secretion, AlphaLISA, 16 h; active compounds read low | activity change, % at 57.5 µM | hit rate 4.7% among 360,000; in the data active means activity change below about -50%; inconclusive means mostly about -30% to -49%
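Secreted IL-1B measured by AlphaLISA bead assay after 16 h compound exposure of THP-1 cells; compounds (final up to 57.5 uM) added 1 h before LPS (250 ng/mL) and ATP (1.25 mM) stimulation; lower signal means less secretion.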
KB-3-1 cytotox: qHTS assay for MDR1-selective chemotherapeutics: Primary screen using the parental adenocarcinoma cell KB-3-1; KB-3-1 viability, CellTiter-Glo ATP luminescence, 72 h; Potency, µM (highest dose often 46.1 µM), actives largely listed as cytotoxic; hit rate 1.4% among 400,000; further: nearly all actives have a fitted effect of over 60% in size
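Screening of KB-3-1 cells (DMEM, 10% FBS, phenol-red free) ran from lowest to highest compound concentration; after 72 h at 37 °C viability was read luminescently and curves fitted.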
Each line names hits and unclear results; the compound was inactive in the other large screens. Unless noted, the call rests on the fitted dose curve; in most records, active means well fitted curve in the direction sought with a large enough effect; inconclusive means small, poorly fitted or top-dose-only effect, or another doubt; inactive means no such curve, though single readings can be large; an effect the other way counts as inactive or inconclusive.

CCCCCCSc1ccc([C@H]2N[C@@](Cc3ccccc3)(C(=O)OC)[C@H]3C(=O)N(C)C(=O)[C@@H]23)cc1	KB-V1 cytotox 16µM, IL1B secr inh inconclusive, KB-3-1 cytotox inconclusive
CCN1CCCC1CN(Cc1cc2cc(C)cc(C)c2[nH]c1=O)C(=O)Nc1ccccc1OC (stereo not given)	HT1080 IDH1KD tx inconclusive, IL1B secr inh inconclusive
CC(C)(C)NC(=O)C(c1ccncc1)N(Cc1ccco1)C(=O)c1ccc(-c2ccccc2)[nH]1 (stereo not given)	HT1080 IDH1KD tx 18.4µM, KB-V1 cytotox inconclusive, HT1080-NT tox 18.4µM
C=CCC[C@H](CCCCC)OC(=O)/C=C/[C@@H](O)[C@H](O)C[C@@H](O)CC=C	HT1080 IDH1KD tx inconclusive, KB-V1 cytotox inconclusive
CCCCCCOc1ccc(C(=O)O)cc1	none
O=C(CCc1ccccc1)c1nnc(-c2ccccc2)o1	IL1B secr inh -53
Clc1ccccc1OCCN1CCCCC1	HT1080 IDH1KD tx inconclusive
COc1ccc(-c2cnc(SCC(=O)Nc3cc(C)on3)n2Cc2ccco2)cc1	none
Cc1ccc(S(=O)(=O)NC2c3cccc4cccc(c34)C2Sc2nc(C)cc(C)n2)cc1 (stereo not given)	KB-V1 cytotox 5.2µM
O=C(c1ccco1)N(CCCN1CCOCC1)c1nc(-c2ccc(Cl)cc2)cs1	HT1080 IDH1KD tx inconclusive, HT1080-NT tox inconclusive, IL1B secr inh inconclusive
O=C(CSc1ncc(-c2ccc(F)cc2)n1Cc1ccco1)Nc1nccs1	KB-V1 cytotox inconclusive, KB-3-1 cytotox inconclusive
CN1CCc2c(sc(NC(=O)c3ccc(S(=O)(=O)N4CCOCC4)cc3)c2C(N)=O)C1	none
N#C/C(=C\C=C\c1ccccc1[N+](=O)[O-])C(=O)NC1CCCCC1	KB-V1 cytotox inconclusive, IL1B secr inh -104.0
Cc1ccc(C2=NNC(=O)C(c3ccc(Cl)cc3)C2)cc1 (stereo not given)	none
COc1ccc(N(C(=O)CCl)C(C(=O)NCCc2ccccc2)c2cccs2)cc1Cl (stereo not given)	HT1080 IDH1KD tx 5.8µM, KB-V1 cytotox 13µM, HT1080-NT tox 18µM, IL1B secr inh -103, KB-3-1 cytotox 8.2µM
CCOc1ccc(OCCNC(=O)c2cc(C3CC3)nc3c2cnn3C(C)C)cc1	KB-V1 cytotox inconclusive, IL1B secr inh inconclusive
CCCc1cc(=O)[nH]c(SCC(=O)Nc2cc(S(=O)(=O)N3CCCCC3)ccc2C)n1	HT1080 IDH1KD tx 15µM, HT1080-NT tox 10µM, KB-3-1 cytotox inconclusive
CCn1cc(CNCc2cn(C)nc2-c2ccc(C3CCCCC3)cc2)cn1	HT1080 IDH1KD tx 21µM, KB-V1 cytotox inconclusive, HT1080-NT tox 15µM, IL1B secr inh -63
CC(=O)NC1=NN(C(C)=O)C(C)(c2cccs2)S1 (stereo not given)	HT1080 IDH1KD tx 4.6µM, HT1080-NT tox 2.9µM, KB-3-1 cytotox inconclusive
CCOc1cc2[nH]c(=S)n(CC3CCCO3)c(=O)c2cc1OCC (stereo not given)	KB-V1 cytotox 11.6µM, IL1B secr inh inconclusive, KB-3-1 cytotox inconclusive
COc1ccc(CN2CCN(Cc3ccc4cc(F)ccc4n3)CC2CCO)c(C)c1C (stereo not given)	HT1080 IDH1KD tx 18µM, KB-V1 cytotox inconclusive, HT1080-NT tox inconclusive, IL1B secr inh inconclusive, KB-3-1 cytotox inconclusive
COc1ccc(CN2CCN(S(=O)(=O)c3ccc(NC(C)=O)cc3)CC2)cc1OC	KB-V1 cytotox 21µM, IL1B secr inh inconclusive
COc1ccccc1OCCCCCc1c(C)n[nH]c1C	KB-V1 cytotox 4.61µM, KB-3-1 cytotox inconclusive
CCOc1ccccc1N(C)C(=O)C1CCCN(c2ncnc3onc(-c4ccc(F)cc4)c23)C1 (stereo not given)	none (no result: HT1080 IDH1KD tx, HT1080-NT tox, IL1B secr inh)
Cc1noc(C)c1COC(=O)c1ccc(F)c(S(=O)(=O)N2CCCCC2)c1	HT1080 IDH1KD tx inconclusive, KB-V1 cytotox inconclusive
Cc1ccc(NC(=O)NNC(=O)COc2ccc(Cl)cc2)cc1	none
Cc1ccc(C)c(Cn2nnc3c(=O)[nH]c(C4CCCN(C(=O)c5cccs5)C4)nc32)c1 (stereo not given)	none
O=C(NC(=S)Nc1ccccc1N1CCCCC1)c1ccc(F)cc1Cl	KB-V1 cytotox inconclusive, KB-3-1 cytotox inconclusive
CC(C)N(Cc1nc(COc2ccccc2)no1)Cc1nccn1C	none
O=C(OCc1ccccc1)N1CCN(C(c2ccnc3ccccc23)c2nnnn2-c2ccc3c(c2)OCCO3)CC1 (stereo not given)	HT1080 IDH1KD tx inconclusive, KB-V1 cytotox inconclusive, HT1080-NT tox inconclusive, IL1B secr inh inconclusive, KB-3-1 cytotox 23.1µM
CN1C(=O)/C(=C/c2ccccc2OCc2cccc(F)c2)NC1=S	none
COc1ccc(-c2noc(CCC(=O)NCC3CCN(Cc4cccc(C)c4)CC3)n2)cc1	IL1B secr inh -71.9
O=[N+]([O-])c1ccc(N/N=C/c2sc(N3CCOCC3)nc2-c2ccccc2)c(S(=O)(=O)Nc2ccc(Cl)cc2)c1	IL1B secr inh inconclusive, KB-3-1 cytotox 2.3µM
Cc1nn2c(=O)cc(CSCC(=O)Nc3ccccc3Cl)nc2s1	none
CCCc1c(C(=O)N/N=C(/C)c2ccncc2)nnn1-c1nonc1N	KB-V1 cytotox inconclusive
COc1ccc(/C=C2\CCC/C(=C\c3ccc(OC)c(OC)c3OC)C2=O)c(OC)c1OC	none
COc1cccc(N=C2SC(CC(=O)Nc3ccccc3)C(=O)N2Cc2ccccn2)c1 (stereo not given)	KB-V1 cytotox inconclusive, IL1B secr inh -63
N#CCCN(Cc1ccccc1)C(c1ccnc2ccccc12)c1nnnn1-c1ccc2c(c1)OCCO2 (stereo not given)	KB-V1 cytotox inconclusive
COc1ccc(Cl)cc1-c1cc(C(=O)NCc2cccc(Cl)c2)[nH]n1	HT1080 IDH1KD tx inconclusive, HT1080-NT tox inconclusive, KB-3-1 cytotox inconclusive
COc1cccc(CNc2ccc([N+](=O)[O-])cc2C)c1	KB-V1 cytotox 15µM
COC(=O)c1ccc(-n2c(/C=C\c3cccc(Br)c3)nc3ccccc3c2=O)cc1	KB-V1 cytotox inconclusive, KB-3-1 cytotox 13µM (no result: HT1080 IDH1KD tx, HT1080-NT tox, IL1B secr inh)
Cc1ccc(S(=O)(=O)N2CCN(c3nc(-c4ncccn4)nc4ccccc34)CC2)cc1	none (no result: KB-V1 cytotox, IL1B secr inh, KB-3-1 cytotox)
O=C(CN1C(=O)c2ccccc2C1=O)C(O)CN1C(=O)c2ccccc2C1=O (stereo not given)	HT1080-NT tox inconclusive
CCOc1cccc(OCCOCCOc2ccccc2C(C)=O)c1	KB-V1 cytotox 14.6µM
Cc1ccc(-c2nnn(CC(=O)N(Cc3ccccc3)C(C(=O)NC3CCCC3)c3ccncc3)n2)o1 (stereo not given)	HT1080 IDH1KD tx inconclusive, KB-V1 cytotox 21µM
COCCCN=C(c1ccco1)n1c(=S)nc(-c2ccco2)n(CCCOC)c1=S	HT1080 IDH1KD tx 7.94µM, KB-V1 cytotox inconclusive, HT1080-NT tox 5.62µM
CCOc1ccc2nc(CN3CCN(Cc4ccccc4OCC)C(CCO)C3)ccc2c1 (stereo not given)	HT1080 IDH1KD tx inconclusive, IL1B secr inh -70, KB-3-1 cytotox inconclusive
COC(=O)[C@]1(Cc2ccccc2)N[C@H](CN(C)C(=O)Nc2ccccc2)[C@@H]2C(=O)N(Cc3ccccc3)C(=O)[C@@H]21	none
